Screens deposited in PubChem BioAssay by National Center for Advancing Translational Sciences (NCATS).
HEK cytotox – Cytotoxic Profiling in HEK 293 Cell Line of Diverse Libraries Using Quantitative High-Throughput Screening; Potency, µM (titrated, usually from 115 µM), for inactives: at the highest dose activity change, negative = cytotoxicity, hits mostly inhibitors; HEK 293 viability, ATP luminescence (CellTiter-Glo), 48-72 h; 94,000 compounds, 6.6% hits; further: on the % scale 0 is the no-effect control and ±100 the full control effect; nearly all actives have a fitted effect of over 60% in size
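qHTS cytotoxicity; HEK 293, 250 cells/well; compound pinned; 48 or 72 hr, 37 degree Celsius, 5% CO2, 95% humidity; CellTiter-Glo, 10 min RT; luminescence (ATP).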
NPR1 antag – Natriuretic polypeptide receptor (hNpr1) antagonism - Primary qHTS | AID 1347048, 2019 | Potency, µM (titrated, usually from 46.3 µM), inactives show at the top dose activity change, negative = inhibition, usual class: inhibitors | Atrial natriuretic peptide receptor 1 (Homo sapiens), P16066 | 76,000 compounds, 1.6% hits | HEK293 hNpr1 GloSensor cGMP, ANP-stimulated luminescence; calls by dose curve; further: on the % scale 0 is the no-effect control and ±100 the full control effect; nearly all actives have a fitted effect of over 60% in size
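Compound pre-incubated 30 min at room temperature on GloSensor-loaded HEK293 cells stably carrying hNpr1 and the pGS-40F cGMP biosensor. Stimulation uses hNppA at 0.1 nM final; luminescence is taken at baseline and 20 min post-agonist.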
GPT2 inhibitor – Primary qHTS assay for inhibitors of Glutamate pyruvate transaminase 2 (GPT2); Alanine aminotransferase 2 (Homo sapiens), Q8TD30; Recombinant GPT2, coupled pyruvate oxidase/HRP Amplex Red fluorescence; Potency, µM (highest dose often 57.7 µM), for the others: at the highest dose activity change, negative = inhibition, most hits filed as inhibitors; 100,000 compounds, 0.25% hits; AID 1671188, 2021; further: on the % scale 0 is the no-effect control and ±100 the full control effect; nearly all actives have a fitted effect of over 60% in size
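Fluorescence read-out: pyruvate from GPT2 turnover coupled to pyruvate oxidase, HRP and Amplex Red (0.2mM ThPP, 0.2U/mL PO and HRP, 50uM Amplex final). Substrates 250uM a-KG, 2mM L-alanine; enzyme 10ng/uL; 30 min RT.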
FLuc inh – Firefly luciferase inhibition profiling of diverse chemical library using quantitative high-throughput screening; 76,000 compounds, 2.5% hits; Potency, µM (top dose mostly 115 µM), most hits filed as inhibitors; purified P. pyralis luciferase, luminescence, biochemical; further: on the % scale 0 is the no-effect control and ±100 the full control effect; nearly all actives have a fitted effect of over 65% in size
Target sequence (P08659 whole entry, looked up): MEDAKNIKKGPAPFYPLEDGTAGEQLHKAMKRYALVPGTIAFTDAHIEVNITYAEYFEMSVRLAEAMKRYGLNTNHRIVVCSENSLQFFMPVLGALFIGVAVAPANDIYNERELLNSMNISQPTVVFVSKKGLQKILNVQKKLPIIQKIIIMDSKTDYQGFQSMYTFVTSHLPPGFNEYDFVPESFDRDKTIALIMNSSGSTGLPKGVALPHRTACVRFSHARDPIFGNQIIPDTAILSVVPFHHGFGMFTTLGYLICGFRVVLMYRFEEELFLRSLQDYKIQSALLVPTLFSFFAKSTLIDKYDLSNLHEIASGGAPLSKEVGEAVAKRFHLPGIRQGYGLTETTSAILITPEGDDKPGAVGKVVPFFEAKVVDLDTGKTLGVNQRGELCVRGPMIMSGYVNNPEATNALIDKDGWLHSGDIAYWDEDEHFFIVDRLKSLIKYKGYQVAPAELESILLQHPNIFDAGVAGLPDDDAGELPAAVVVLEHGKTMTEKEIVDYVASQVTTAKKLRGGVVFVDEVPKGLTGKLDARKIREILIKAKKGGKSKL
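Purified P. pyralis luciferase (10nM final) in 50mM Tris acetate pH 7.5, 10mM Mg acetate, 0.01% Tween-20, 0.05% BSA with 10uM D-luciferin and 10uM ATP. Compounds titrated qHTS. Luminescence imaged on CCD.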
NIH3T3 tox – Cytotoxic Profiling in NIH 3T3 Cell Line of Diverse Libraries Using Quantitative High-Throughput Screening; NIH 3T3 viability, CellTiter-Glo ATP luminescence, 48-72 h; Potency, µM (highest dose often 96.7 µM), for the others: top-dose activity change, negative = cytotoxicity, usual class: inhibitors; 94,000 compounds, 4.3% hits; further: on the % scale 0 is the no-effect control and ±100 the full control effect; nearly all actives have a fitted effect of over 55% in size
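ATP-dependent luminescence (CellTiter-Glo) served as the viability signal for NIH 3T3 cells treated with compound for 48 or 72 hr at 37 °C.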
Npr1 antag conf – Natriuretic polypeptide receptor (hNpr1) antagonism - Confirmation | shares compounds with NPR1 antag | HEK293 hNpr1 cGMP GloSensor luminescence, ANP-stimulated | Potency, µM (top dose mostly 57.6 µM), without a hit: at the top dose activity change, negative = inhibition, hits mostly inhibitors | 1,400 compounds, 76% hits | AID 1347044, 2019; calls by dose curve; further: nearly all actives have a fitted effect of over 70% in size
Npr2 selectivity – Natriuretic polypeptide receptor (hNpr2) antagonism - Subtype selectivity assay; shares compounds with NPR1 antag; HEK293 hNpr2 GloSensor cGMP luminescence, CNP-stimulated; Potency, µM (titrated, usually from 57.6 µM), inactives show top-dose activity change, negative = inhibition, actives largely listed as inhibitors; 1,400 compounds, 67% hits; AID 1347046, 2019; calls by dose curve; further: nearly all actives have a fitted effect of over 70% in size
FLuc counter – Natriuretic polypeptide receptor (hNpr1) antagonism - Confirmation firefly luciferase (FLuc) inhibition counterscreen; AID 1347047, 2019; shares compounds with NPR1 antag; Potency, µM (highest dose often 57.6 µM), for inactives: at the top dose activity change, negative = inhibition, most hits filed as inhibitors; 1,400 compounds, 0.7% hits; purified FLuc enzyme, luminescence, Km substrate; further: 0% is about no effect
GloSensor ctrl – Natriuretic polypeptide receptor (hNpr1) antagonism - Counterscreen GloSensor control cell line; shares compounds with NPR1 antag; Potency, µM (doses to about 57.6 µM), without a hit: at the highest dose activity change, negative = inhibition, actives largely listed as inhibitors; HEK293 GloSensor cGMP, SNP-stimulated, luminescence; 1,400 compounds, 69% hits; calls by dose curve; further: on the % scale 0 is the no-effect control and ±100 the full control effect; nearly all actives have a fitted effect of over 70% in size
An asterisk follows results filed as active; i = inactive; ? = inconclusive; . = no result given; [ ] = dose if it differs, or a comment. Shown are actives, neighbours in structure and some others; about 10% of the full set was active somewhere. Unless noted, the call rests on the fitted dose curve; in most records, active means well fitted curve in the direction sought with a large enough effect; inconclusive means small, poorly fitted or top-dose-only effect, or another doubt; inactive means no such curve, though single readings can be large; an effect the other way counts as inactive or inconclusive. Potency means the concentration at half of the fitted maximal effect.

SMILES	HEK cytotox	NPR1 antag	GPT2 inhibitor	FLuc inh	NIH3T3 tox	Npr1 antag conf	Npr2 selectivity	FLuc counter	GloSensor ctrl
CCCNC(=O)[C@@H]1Cc2cn(Cc3ccccn3)c3cccc(c23)[C@H](CC(C)C)N1	?	-26%[70.6 µM]	-17%[88.5 µM]	i	?	.	.	.	.
CC1=C(C(=O)OC(C)C)C(c2ccccc2Cl)N2C(CC(=O)NCC3CC3)=CSC2=N1 (centres undefined)	?	11µM*	-7%	i	?	?	22µM*	6%	?
COc1cccc(-c2noc(CC3CCN(C(=O)c4cc(Cl)ccc4F)CC3)n2)c1	?	8.9µM*	3%	i	?	12µM*	19µM*	0%	14µM*
CCC(C)(C)C(=O)N1CCC2(CCc3nn(Cc4ccccc4)c(=O)n3CC2)CC1	?	.	0%	.	?	.	.	.	.
CC1(C)[C@H](Cc2cc(CN3CCCCC3)on2)C[C@@H]1NC(=O)c1ccccc1	?	0%[70.6 µM]	-1%[88.5 µM]	i	?	.	.	.	.
CNC(=O)c1ccc2c(c1)NC(C)(CNc1ccccc1)CO2 (centres undefined)	?	-4%[70.6 µM]	i	i	-24%[138 µM]	.	.	.	.
O=C(Nc1ccccc1)N1CCCC(C(=O)N2CCC(c3ccccc3)CC2)C1 (centres undefined)	?	.	i	.	?	.	.	.	.
COc1ccc(Nc2cc3c(cn2)NCCN(Cc2ccccc2)C3)cn1	?	0%[70.6 µM]	?	i	?	.	.	.	.
COc1cc(NC(=O)c2ccc3c(c2)N(C)C2CCCCCN2C3=O)cc(OC)c1 (centres undefined)	?	-13%	i	?	?	.	.	.	.
O=C(c1ccoc1)N1CCN(c2cc(-c3cccs3)[nH]n2)CC1	1%	-5%	i	i	-10%	.	.	.	.
CCNC(=O)N1CCC(Cc2ccc(C(=O)NCCc3c[nH]c4ccccc34)cc2)CC1	25µM*	14µM*	-19%	i	18µM*	24µM*	24µM*	-12%	27µM*
COc1ccc(CNC(=O)c2cc3c(s2)CCN(C(=O)c2ccccc2)C3)cc1OC	?	2.5µM*	-3%	i	?	3.4µM*	4.8µM*	2%	3.1µM*
Cc1cc(C)c(CNC(=O)c2nc(-c3cncnc3)cc3c2ccn3C(C)C)c(=O)[nH]1	?	5%[70.6 µM]	i	i	?	.	.	.	.
Cc1cc(=O)n(CC(=O)Nc2ccc(F)c(Cl)c2)c(N(C)Cc2ccccc2)n1	-2%	11µM*	i	i	i	24µM*	?	-1%	22µM*
CN1c2cc(C(=O)N3CCN(c4ccccc4)CC3)ccc2C(=O)N2CCCCCC21 (centres undefined)	?	-1%	-2%	i	?	.	.	.	.
